Our source for the outcome values is PubChem BioAssay AID493191 (Broad Institute, 2011).

About 330 (25%) of roughly 1,300 compounds were called active. No rule for the calls is given here. The list is a sample of the results. Entries that show only a call come without a potency. Potency and affinity values are given separately.

The assay can be described thus: growth inhibition of MALME3 cells – cell-based, CellTiter-Glo, cherry-picked, orthogonal assay for MITF inhibitor project, dose response (AID 493191). The note with it: MALME3 melanoma viability, CellTiter-Glo luminescence, 24 h; series mostly up to 35 µM. (In general: In ATP-based viability assays light output follows the ATP content of the culture.)
In the case of `Cn1nnnc1Sc1ncnc2scc(-c3ccc(F)cc3)c12`, the molecule was classed as inactive. On to `Cn1nnnc1Sc1ncnc2scc(-c3ccsc3)c12`, for which the molecule was classed as inactive. For the molecule `O=C(O)c1ccc(N/N=C/c2ccc(OC(=O)c3cccc(Cl)c3)cc2)cc1`, the outcome was inactive. Take `COc1ccccc1N1CCN(/N=C/c2cccc(Cl)c2)CC1`: the molecule was classed as inactive. The entry for `CC(Oc1ccccc1)C(=O)Nc1nc(-c2ccccn2)cs1` (configuration not stated) is “inactive”; for `O=C(Nc1nc(-c2ccccn2)cs1)c1ccccc1-n1cnnn1` it is “inactive”. The entry for `COc1ccc(C(=O)/C=C/Nc2ccccn2)cc1` is “inactive”; for `Cc1nc2ccc(NC(=O)c3ccco3)cc2nc1C` it is “inactive”; for `Cc1cccc(NC(=O)c2ccc([N+](=O)[O-])o2)c1C` it is “inactive”. The entry for `O=C(Nc1ccc2nn(-c3ccccc3)nc2c1)c1ccco1` is “inactive”; for `Cc1cc(C(=O)Nc2cccc(C(=O)O)c2)oc1C` it is “inactive”. On to `COc1ccc(C(=O)Nc2ccc3c(c2)OCCO3)cc1Br`, for which the call was inactive. The entry for `CC(C)[C@H](NC(=O)OC(C)(C)C)c1nnc(S(=O)(=O)Cc2c(F)cccc2Cl)o1` is “inactive”. The entry for `CCOc1ccc(C(=O)N2CCc3ccccc32)cc1` is “inactive”; for `N#C/C(=C\c1cccs1)C(=O)NCC1CCCO1` (configuration not stated) it is “inactive”; for `Cc1ccc2oc(=O)n(CCCOc3ccccc3)c2c1` it is “inactive”. The entry for `CN1CCN(CCCOc2ccc(-c3ccccc3)cc2)CC1` is “inactive”. Turning to `CN(C)Cc1c(O)ccc2c1O/C(=C\C=C\c1ccccc1)C2=O`, the result was inactive. Turning to `Cc1ccccc1OCc1nc2c3cnn(C)c3ncn2n1`, the outcome was inactive. For `CC(=O)NC1=C(N(C)C2CCS(=O)(=O)C2)C(=O)c2ccccc2C1=O` (configuration not stated), the call was inactive. The entry for `CCCCC1C(=O)N(c2ccccc2)N(c2ccc(O)cc2)C1=O` (configuration not stated) is “inactive”; for `O=C(COc1ccc2c(c1)CCC2)N1CCc2ccccc21` it is “inactive”. As to `O=C(CCl)N(c1ccccc1)C1CCS(=O)(=O)C1` (configuration not stated), the molecule was classed as inactive.

Consider `O=C(Nc1ccccc1)NN(C(=O)CCl)c1ccccc1`, for which the result was inactive. Consider `CN(C)c1ccc(/C=N/N2CCN(c3ccccn3)CC2)cc1`, for which the result was inactive. The entry for `Cc1ccc(NC(=O)C2CCN(S(=O)(=O)c3c(C)noc3/C=C/c3ccco3)CC2)nc1` is “inactive”; for `CCN=c1scc(-c2ccco2)n1/N=C/c1ccc(O)cc1` it is “inactive”. The entry for `NC(=O)C1CCN(C2=C(NS(=O)(=O)c3ccc(Br)cc3)C(=O)c3ccccc3C2=O)CC1` is “inactive”; for `Cc1ccc(C(CNS(=O)(=O)c2ccc(Br)cc2)N2CCN(C)CC2)cc1` (configuration not stated) it is “inactive”.

`Cc1ccc(S(=O)(=O)Nc2cccc3cccnc23)cc1`: the molecule was called inactive.

For the molecule `O=C(/C=C/c1ccc2c(c1)OCCO2)c1ccccc1`, the result was inactive. On to `O=C(NC1=NCCS1)c1ccc(Cl)c(Cl)c1`, for which the result was inactive. Take `CC(C)c1ccc(C(=O)Nc2cccnc2)cc1`: the molecule was classed as inactive. The entry for `O=C(NCc1ccccc1)NC1(C(=O)Nc2ccc3c(c2)OCCO3)CCCCC1` is “inactive”; for `COc1ccc(-n2cc(-c3ccc(C)cc3)[n+]3c2SCC3)cc1` it is “inactive”; for `COc1cc(SC)ccc1C(=O)Nc1nc(C)cs1` it is “inactive”. The entry for `O=C(CSc1nc2ccccc2[nH]1)c1ccc2c(c1)OCO2` is “inactive”. The entry for `O=C(Nc1ccc(Br)cc1)c1ccc2c(c1)OCO2` is “inactive”; for `Cc1cccc(NC(=O)c2cnn(-c3ccccc3)c2C)c1C` it is “inactive”. On to `CCc1nc2oc3ccc(C)cc3c(=O)c2cc1C(=O)OC`, for which the molecule was classed as inactive. The entry for `O=C(N/N=C/C(Cl)=C\c1ccccc1)c1cccs1` is “inactive”; for `O=C(NCc1ccco1)c1nc2c(nnn2Cc2ccccc2Cl)c(=O)[nH]1` it is “inactive”; for `CCOc1ccc(N=C(C)C2=C(O)c3ccccc3C2=O)cc1` it is “inactive”.

As to `Nc1nnc(/C=C/c2ccccc2Cl)s1`, the molecule was classed as inactive. The entry for `O=C(NCC1CCCO1)c1cc(-c2ccc(Cl)cc2Cl)on1` (configuration not stated) is “inactive”; for `CS/C(N)=N/N=C/c1ccc2c(c1)OCO2` it is “inactive”. For `CN(C)c1nc(-c2ccccn2)nnc1-c1ccccc1`, the result was inactive. The entry for `O=C(/C=C/c1ccc(Cl)c([N+](=O)[O-])c1)c1ccc(O)cc1` is “inactive”; for `O=C(c1ccc(S(=O)(=O)Cc2ccccc2Cl)c([N+](=O)[O-])c1)N1CCN(c2ccccn2)CC1` it is “inactive”.

For the molecule `COc1ccc(/C=C2\SC(=S)N(CCCC(=O)NNC(=O)c3ccccc3O)C2=O)cc1`, the outcome was inactive. The entry for `N#C/C(=C(/O)CCl)c1nc2ccccc2[nH]1` is “inactive”; for `COc1ccc(O)c(/C=N/NC(=O)c2ccc(CSc3nc(C)cc(C)n3)cc2)c1` it is “inactive”; for `COc1nc(NC2CCCCC2)nc(NC(C)(C)C)n1` it is “inactive”. Regarding `O=C(CCCc1ccccc1)Nc1cccc(C(=O)O)c1`, the result was inactive. The entry for `CCOC(=O)c1[nH]cnc1N=Nc1c(O)ccc2ccccc12` is “inactive”. The entry for `O=C1N=C(N2CCOCC2)S/C1=C\C=C/c1ccccc1` is “inactive”; for `Cc1nc(-c2ccccn2)sc1C(=O)Nc1ccc(F)cc1F` it is “inactive”. The entry for `O=C(O)c1cc(N/N=C/C(Cl)=C/c2ccccc2)ccc1Cl` is “inactive”. Take `C=CCNC(=O)c1ccc2nc(Cc3ccc(OC)cc3)oc2c1`: the result was inactive.

For the molecule `Cc1ccc(C(=O)N/C(=C\c2ccc(-c3ccccc3[N+](=O)[O-])o2)C(=O)NCCCN(C)C)cc1`, the result was inactive. The entry for `CN(C)CCNC(=O)/C(=C/c1ccc(-c2ccc(Cl)cc2)o1)NC(=O)c1ccccc1` is “inactive”; for `Cc1ccc(C(=O)N/C(=C\c2ccc(-c3ccccc3[N+](=O)[O-])o2)C(=O)NCCN(C)C)cc1` it is “inactive”; for `CCOc1ccc(-n2c(-c3ccc(OC)cc3)c[n+]3c2CCCCC3)cc1` it is “inactive”. The entry for `CCN(CC)C(=O)CCCOc1ccc(Cl)cc1Cl` is “inactive”; for `Cc1nc2nc(C)c(NS(=O)(=O)c3ccc4c(c3)CCCC4)c(=O)n2[nH]1` it is “inactive”; for `Cc1cccnc1NC(=O)NC(=O)c1ccc(C(C)(C)C)s1` it is “inactive”.

`N#Cc1c(NC(=O)CSc2ncn[nH]2)sc2c1CCCC2`: the call was inactive.

Regarding `N#Cc1c(NC(=O)CSc2ncn[nH]2)sc2c1CCCCC2`, the molecule was called inactive. The entry for `Cn1nnnc1Sc1ncnc2scc(-c3cccs3)c12` is “inactive”; for `Cc1ccc(-c2nc(-c3ccncc3)no2)cc1C` it is “inactive”. As for `O=C(Nc1cccnc1Cl)c1cc(-c2ccco2)on1`, the molecule was classed as inactive. Take `CCN(CC)S(=O)(=O)c1cccc(C(=O)N/N=C(\C)c2ccc(O)cc2O)c1`: the outcome was inactive. The entry for `COc1cc(CN2CCC(C(=O)NCCC(C)C)CC2)ccc1OCc1ccccc1` is “inactive”; for `O=C(Nc1ccc(Cl)cc1)N1CC=CCC1` it is “inactive”; for `O=C(Nc1ccc(Nc2ccncc2)cc1)c1ccc([N+](=O)[O-])cc1` it is “inactive”. The entry for `COc1ccc2oc(=N)c(C(=O)Nc3ccccc3Cl)cc2c1` is “inactive”. The entry for `CCCCOc1ccc(-c2nnn(C(C)(C)C(=O)OC)n2)cc1` is “inactive”; for `CC1=C/C(=N\NC(=S)Nc2cccnc2)CC(C)(C)C1` it is “inactive”; for `COc1cccc(/C=N/Nc2ncnc3c2ncn3Cc2ccccc2)c1O` it is “inactive”. With `COc1ccc(/C=N/N=C2/SCC(=O)N2Cc2ccccc2)cc1`, the molecule was called inactive. The entry for `N#Cc1ccc(-c2cccnc2)nc1SCC(=O)c1ccccc1` is “inactive”; for `COc1ccccc1N1CCN(/N=C/c2ccc([N+](=O)[O-])cc2)CC1` it is “inactive”; for `O=C(c1ccc([N+](=O)[O-])s1)N1CCCc2ccccc21` it is “inactive”. Consider `O=Cc1ccc(N2Cc3ccccc3C2)cc1`, for which the outcome was inactive. The entry for `COc1ccccc1N1CCN(/N=C\c2ccccc2)CC1` is “inactive”. The entry for `Cc1ccc(-c2cc3onc(-c4ccccc4)c3c(=O)n2C)cc1` is “inactive”. The entry for `CC(=O)CSc1ccc(-c2nc3cc(C)c(C)cc3[nH]2)cn1` is “inactive”; for `O=C(O)c1ccc(Nc2nc3c(s2)CCCC3)cc1` it is “inactive”; for `CC(C)(C)c1ccc(-c2noc(CCC(=O)NCc3ccco3)n2)cc1` it is “inactive”. In the case of `Cc1ccc(C(=O)Nc2ccccc2Cl)cc1`, the call was inactive. The entry for `Cc1ccc(OCCCCN2CCCCC2)c(Br)c1` is “inactive”; for `COc1ccc(Br)cc1C(C[N+](=O)[O-])c1c(N)n(C)c(=O)n(C)c1=O` (configuration not stated) it is “inactive”; for `CN(C)CCCN(C(=O)c1ccc(Cl)s1)c1nc2cc3c(cc2s1)OCO3` it is “inactive”. As for `Cc1ccc2nc(NC(=O)CCCC(=O)O)sc2c1`, the outcome was inactive.

Regarding `CN(Cc1ccccc1)C1=CC(=[N+]2CCCC2)CC(C)(C)C1`, the molecule was classed as inactive. The entry for `CN(C)c1cc[n+](CC(=O)c2ccc(-c3ccccc3)cc2)cc1` is “inactive”; for `CN(CC(=O)N1CCCCCC1)S(=O)(=O)c1ccccc1` it is “inactive”. The entry for `CCN(CC)Cc1c(O)ccc2c1O/C(=C\C=C\c1ccccc1)C2=O` is “inactive”; for `Cc1cc(C)c2ccc(N)nc2c1O` it is “inactive”; for `CN(C)c1ccc(/C=C/c2cccc[n+]2[O-])cc1` it is “inactive”. The entry for `O=C(CCl)Nc1cn(-c2ccccc2)nc1-c1ccccc1` is “inactive”; for `Cc1nn2c(N)c(-c3ccccc3)cnc2c1-c1ccccc1` it is “inactive”; for `Brc1ccc(-c2cn3cccnc3n2)cc1` it is “inactive”. Take `CC1CCCC(C)N1CCCNC(=O)c1cc2c(s1)-c1ccccc1OC2` (configuration not stated): the molecule was classed as inactive. The entry for `O=C(/C=C\Nc1ccc2c(c1)OCO2)c1ccccn1` is “inactive”; for `CCN(CC)S(=O)(=O)c1cccc(C(=O)N/N=C/c2ccc([N+](=O)[O-])o2)c1` it is “inactive”; for `O=[N+]([O-])c1ccc(/C=N/Nc2ccnc3cc(Cl)ccc23)o1` it is “inactive”. The entry for `CC1CN(N=Cc2ccc([N+](=O)[O-])o2)C(=N)O1` (configuration not stated) is “inactive”; for `CC(C)C(NC(=O)OCc1ccccc1)C(=O)OCC(=O)N1CCCCC1` (configuration not stated) it is “inactive”; for `O=C(NC(=S)NCc1ccccc1)c1ccccc1` it is “inactive”. As to `CCOc1ccc(-n2c(O)c(/C=N/Nc3nc(C)cc(C)n3)c3ccccc3c2=O)cc1`, the molecule was called inactive. As for `COc1ccc(Nc2oc(-c3ccc(OC)cc3)nc2C#N)cc1`, the call was inactive. Turning to `O=C(N/N=C/c1ccccc1)c1ccco1`, the call was inactive. The entry for `Cc1cc(C(=O)N/N=C/c2ccc([N+](=O)[O-])o2)c(C)o1` is “inactive”; for `CC1CCN(C(=O)c2cc3ccccc3o2)CC1` it is “inactive”. The entry for `O=C(Nc1nc2ccccc2s1)Nc1ccc(F)cc1F` is “inactive”; for `O=C(Nc1cnc2ccccn2c1=O)c1ccc(F)cc1` it is “inactive”.
